Results on 38 molecules are retold here after PubChem BioAssay (Tox21).

Values joined by “and” are separate entries in the source; they are usually repeats but may differ in a detail not shown here. Identical values can stand only once. Records with an inconclusive call do not appear. Entries that show only a call come without a potency. Some structures have more than one record in an assay (separate samples or runs), and their calls can disagree. Active and inactive are the calls of the source. Calls come from the whole dose curve; as a rule, active = well fitted inhibition curve with a large enough effect in the repeat runs; inconclusive = weak or mixed curves; inactive = flat fitted curve, though single readings scatter.
Potency is the fitted concentration of half-maximal effect.

Sequence of Luciferin 4-monooxygenase (Photinus pyralis) (P08659 whole entry, looked up): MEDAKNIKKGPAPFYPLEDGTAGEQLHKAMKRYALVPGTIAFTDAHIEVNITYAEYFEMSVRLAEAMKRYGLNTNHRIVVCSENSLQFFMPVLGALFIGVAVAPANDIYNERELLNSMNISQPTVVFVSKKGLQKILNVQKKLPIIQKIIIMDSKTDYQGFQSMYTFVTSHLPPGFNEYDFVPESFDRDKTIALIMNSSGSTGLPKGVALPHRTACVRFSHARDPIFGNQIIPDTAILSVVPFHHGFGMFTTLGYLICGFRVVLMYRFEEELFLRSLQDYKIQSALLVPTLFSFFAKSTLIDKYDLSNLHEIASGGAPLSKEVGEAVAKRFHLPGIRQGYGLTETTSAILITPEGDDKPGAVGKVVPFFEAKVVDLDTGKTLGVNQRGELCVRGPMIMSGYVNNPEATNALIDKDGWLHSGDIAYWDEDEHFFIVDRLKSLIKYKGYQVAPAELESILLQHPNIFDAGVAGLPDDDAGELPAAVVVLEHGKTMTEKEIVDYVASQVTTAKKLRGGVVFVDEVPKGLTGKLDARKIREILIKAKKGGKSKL

The target of the test is Luciferin 4-monooxygenase (Photinus pyralis) (UniProt P08659). The test is described as follows: qHTS assay to identify small molecule inhibitors of firefly luciferase (AID 1224835). Note: nearly all actives have a fitted effect of over 25% in size. The conditions noted are these: purified P. pyralis luciferase, luminescence inhibition; series mostly up to 115 µM. An outline of the steps:
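Inhibition of purified Photinus luciferase is measured by luminescence. Substrate levels (D-luciferin, ATP) sit at their KM values. Each compound is tested in a concentration series.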
For orientation: In qHTS, concentration-response curves come from the screen itself.
Consider `COc1ccc2nc(N)sc2c1`, for which the Potency is 35.6 µM (active) and 31.7 µM (active).
The entry for `C[C@]12C=CC(=O)C=C1CC[C@H]1[C@@H]3C[C@@H](O)[C@](O)(C(=O)CO)[C@@]3(C)C[C@H](O)[C@@]12F` is “inactive”.
As to `C[N+](C)(C)CCO`, the Potency entry was “inactive”.
For the molecule `c1ccc2c(c1)ccc1ncccc12`, the Potency is 62.8 µM (active) and 35.6 µM (active).
Take `Cc1ccc2c(c1)C(=O)OC2=O`: the Potency entry was “inactive”.
The entry for `c1ccc2cc3ccccc3cc2c1` is “inactive”.
Then `O=Cc1ccccc1C=O`, with “inactive”; and `CNC[C@H](O)c1ccc(O)c(O)c1`, with “inactive”; and `C=CCOC(=O)C(=C)C`, with “inactive”.
Take `C=C1C[C@H]2[C@@H]3C=C(C)C4=CC(=O)CC[C@]4(C)[C@H]3CC[C@]2(C)[C@@]1(OC(C)=O)C(C)=O`: the Potency result was “inactive”.
Then `CCCCCC1C(=O)CCC1CC(=O)OC` (stereo not drawn), with “inactive”.
The entry for `CC(=O)O[C@]1(C(C)=O)CC[C@H]2[C@@H]3C=C(Cl)C4=CC(=O)CC[C@]4(C)[C@H]3CC[C@@]21C` is “inactive”; for `CC(=O)Nc1ccc2c(c1)Cc1cc(NC(C)=O)ccc1-2` it is “inactive”.
As to `Nc1ccc2c(c1)C(=O)c1ccccc1C2=O`, the Potency was 2.78 µM (active) and 2.52 µM (active).
Then `O=C(O)c1cc(=O)[nH]c(=O)[nH]1`, with “inactive”; and `C[C@]12CC[C@@H]3c4ccc(O)cc4CC[C@H]3[C@@H]1CC[C@H]2O`, with “inactive and 39.9 µM (active)”; and `IC(I)I`, with 35.5 µM (active) and 35.6 µM (active).
Then `Oc1c(Cl)ccc(Cl)c1Cl`, with “inactive”; and `Nc1cc(Cl)c(N)c(Cl)c1`, with “inactive”.
In the case of `OC[C@@H](O)[C@@H](O[C@@H]1O[C@H](CO)[C@H](O)[C@H](O)[C@H]1O)[C@H](O)[C@@H](O)CO`, the Potency result is “inactive”.
Then `C[C@]12CC[C@@H]3c4ccc(O)cc4CC[C@H]3[C@@H]1CC[C@@H]2O`, with 39.8 µM (active) and 79.6 µM (active); and `C=CC(C)(O)CCC=C(C)C` (stereo not drawn), with “inactive”.
`C=C[C@@]1(C)CC(=O)[C@]2(O)[C@@]3(C)[C@@H](O)CCC(C)(C)[C@@H]3[C@H](O)[C@H](OC(C)=O)[C@@]2(C)O1`: the Potency entry is “inactive”.
The figure for `c1ccc2c(c1)ccc1cc3c(ccc4ccccc43)cc12` is 788 nM (active) and 250 nM (active).
For `C=C[Si](OCCOC)(OCCOC)OCCOC`, the Potency result was “inactive”.
The entry for `C=CCNCC=C` is “inactive”; for `c1ccc2c(c1)[nH]c1ccccc12` it is 39.2 µM (active) and inactive; for `Clc1ccc(Sc2cc(Cl)c(Cl)cc2Cl)cc1` it is “inactive”.
Then `C1CN(SSN2CCOCC2)CCO1`, with “inactive”; and `CC(=O)OC(C)C`, with “inactive”.
Regarding `O=C(O)CCCCCCCCCCCC(=O)O`, the Potency result is “inactive”.
For `[O-]/[N+](=N\O)c1ccccc1`, the Potency is 35.3 µM (active) and 22.4 µM (active).
The entry for `NC[C@H](O)c1ccc(O)c(O)c1` is “inactive”; for `COc1ccc(-c2coc3cc(O)cc(O)c3c2=O)cc1` it is 6.38 µM (active) and 5.03 µM (active); for `OC[C@H]1O[C@@H]2O[C@H]3[C@H](O)[C@@H](O)[C@@H](O[C@H]4[C@H](O)[C@@H](O)[C@@H](O[C@H]5[C@H](O)[C@@H](O)[C@@H](O[C@H]6[C@H](O)[C@@H](O)[C@@H](O[C@H]7[C@H](O)[C@@H](O)[C@@H](O[C@H]1[C@H](O)[C@H]2O)O[C@@H]7CO)O[C@@H]6CO)O[C@@H]5CO)O[C@@H]4CO)O[C@@H]3CO` it is “inactive”.
Then `CC(C)[N+](C)(CCOC(=O)C1c2ccccc2Oc2ccccc21)C(C)C`, with “inactive”; and `Nc1ccc(N)c(Cl)c1`, with “inactive”.
The figure for `Nc1ccc2c(O)cc(S(=O)(=O)O)cc2c1` is 63.4 µM (active) and 44.8 µM (active).
